Screens as filed in PubChem BioAssay.
POLI inh: qHTS for Inhibitors of Polymerase Iota. DNA polymerase iota (Homo sapiens), Q9UNA4. 1% of 390,000 active. Pol iota fluorescent replication assay, 10 min. Potency, µM (doses to about 115 µM), for inactives: top-dose activity, negative = inhibition, usual class: inhibitors; further: potency means the concentration at half of the fitted maximal effect
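Pol iota at 10 nM preincubated 15 min with compounds at room temperature; reaction started with fluorescent substrate, 50 nM final. Fluorescence read kinetically at 0 and 10 min; buffer-only wells as negative control.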
FEN1 inhibitor: qHTS Assay for the Inhibitors of Human Flap endonuclease 1 (FEN1) | Recombinant FEN1 flap cleavage, fluorescence, 15 min | 0.35% of 390,000 active | Potency, µM (doses to about 114 µM), inactives show at the highest dose activity change, negative = inhibition, most hits filed as inhibitors; further: potency means the concentration at half of the fitted maximal effect; on the % scale 0 is the no-effect control and ±100 the full control effect; nearly all actives have a fitted effect of over 65% in size
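With each library titrated from low to high concentration, compounds met 10 nM FEN1 for 15 min at room temperature before 50 nM substrate was added; readings at 0 and 15 min fed four-parameter Hill curve fits.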
PI5P4Ka inh: qHTS for Inhibitors of phosphatidylinositol 5-phosphate 4-kinase (PI5P4K); PI5P4Kalpha enzyme, ADP-Glo luminescence, 60 min; hits give low values; max response, %; 1.2% of 330,000 active; Phosphatidylinositol 5-phosphate 4-kinase type-2 alpha (Homo sapiens), P48426; active means max response of -50% or lower; inconclusive means between -30% and -50%; inactive means -30% or higher; further: value at the top dose of about 77 µM; on the % scale 0 is the no-effect control and ±100 the full control effect
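ADP-Glo luminescence end-point read after a 60 min room-temperature kinase reaction of PI5P4Kalpha plus substrate, initiated with ATP at 5 microM final. Buffer: 0.038 M HEPES pH 7.4, EGTA, 0.1% CHAPS, 5% DMSO.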
POLK inh: qHTS for Inhibitors of Polymerase Kappa. DNA polymerase kappa (Homo sapiens), Q9UBT6. purified Pol kappa, fluorescent DNA synthesis assay, 10 min. Potency, µM (doses to about 107 µM), without a hit: at the highest dose activity, negative = inhibition, most hits filed as inhibitors. 0.53% of 400,000 active; further: potency means the concentration at half of the fitted maximal effect; on the % scale 0 is the no-effect control and ±100 the full control effect
Target sequence (Q9UBT6 whole entry, looked up): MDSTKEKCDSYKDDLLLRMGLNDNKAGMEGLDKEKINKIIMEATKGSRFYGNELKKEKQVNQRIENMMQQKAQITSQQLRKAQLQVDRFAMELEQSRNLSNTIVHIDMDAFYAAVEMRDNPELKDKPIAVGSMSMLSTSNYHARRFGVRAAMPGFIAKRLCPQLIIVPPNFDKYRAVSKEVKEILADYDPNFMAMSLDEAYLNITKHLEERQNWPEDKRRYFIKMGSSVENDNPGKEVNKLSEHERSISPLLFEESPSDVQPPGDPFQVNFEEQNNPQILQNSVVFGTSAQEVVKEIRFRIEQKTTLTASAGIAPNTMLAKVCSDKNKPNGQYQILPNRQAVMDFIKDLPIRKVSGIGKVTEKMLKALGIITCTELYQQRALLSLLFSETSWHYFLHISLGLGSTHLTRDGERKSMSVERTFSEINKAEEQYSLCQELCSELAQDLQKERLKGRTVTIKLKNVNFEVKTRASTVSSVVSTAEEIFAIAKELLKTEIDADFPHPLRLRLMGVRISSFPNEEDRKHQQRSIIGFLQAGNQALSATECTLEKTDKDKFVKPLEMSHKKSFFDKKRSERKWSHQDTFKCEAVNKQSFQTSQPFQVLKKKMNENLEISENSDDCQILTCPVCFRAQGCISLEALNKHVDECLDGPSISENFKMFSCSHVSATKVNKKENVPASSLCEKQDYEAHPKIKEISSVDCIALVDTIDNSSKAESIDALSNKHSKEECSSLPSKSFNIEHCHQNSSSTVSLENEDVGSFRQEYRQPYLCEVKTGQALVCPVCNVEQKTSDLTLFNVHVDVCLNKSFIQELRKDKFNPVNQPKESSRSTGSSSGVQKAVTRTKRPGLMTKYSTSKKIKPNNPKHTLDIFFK
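10 nM Pol kappa was preincubated with compounds for 15 min at room temperature. Reaction started with 50 nM (final) substrate. Fluorescence read kinetically at 0 and 10 min.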
Pol beta inh: qHTS Assay for Inhibitors of DNA Polymerase Beta. 1.3% of 340,000 active. Potency, µM (series often up to 114 µM), inactives show at the top dose activity change, negative = inhibition, usual class: inhibitors. Pol beta primer extension/strand displacement, fluorescence kinetic. P06746; further: potency means the concentration at half of the fitted maximal effect; on the % scale 0 is the no-effect control and ±100 the full control effect
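Enzyme-only controls used 10 nM Pol beta; buffer lacking enzyme served as negative control. Compound preincubated 15 min, then 50 nM substrate added; 0 and 10 min reads at room temperature.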
Pol eta inh: qHTS for Inhibitors of Polymerase Eta; 1.2% of 390,000 active; recombinant Pol eta, fluorescent DNA replication assay; DNA polymerase eta (Homo sapiens), Q9Y253; Potency, µM (series often up to 114 µM), for the others: at the top dose activity change, negative = inhibition, hits mostly inhibitors; further: potency means the concentration at half of the fitted maximal effect; on the % scale 0 is the no-effect control and ±100 the full control effect
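Pol eta at 10 nM preincubated with compounds 15 min at room temperature; reaction started with fluorescent substrate (50 nM final) and read kinetically at 0 and 10 min.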
Numbers without * were called inactive; ? = inconclusive; . = not tested or not shown; ! = a repeat was not active; [ ] = another dose, or the depositor's remark. An excerpt weighted towards active compounds, which were near 2.8% of everything screened. Unless noted, the call rests on the fitted dose curve; in most records, active means well fitted curve in the direction sought with a large enough effect; inconclusive means small, poorly fitted or top-dose-only effect, or another doubt; inactive means no such curve, though single readings can be large; an effect the other way counts as inactive or inconclusive.

SMILES | POLI inh | FEN1 inhibitor | PI5P4Ka inh | POLK inh | Pol beta inh | Pol eta inh
CCCCN(Cc1ccccc1)C(=O)CN(C)S(=O)(=O)c1ccc2c(c1)c(=O)n(C)c(=O)n2C | 18.4% | 28.7% | . | -1.1% | 2.4% | -9.7%
Cc1cnc2c3c(cc(Cl)c2c1)-c1ccccc1S(=O)(=O)N3 | 28.2µM* | ? | . | 79.4µM* | . | .
Cc1ccc2c(=O)cc(C(=O)NCCc3ccc(S(N)(=O)=O)cc3)oc2c1 | 44.7µM* | -21.1% | -78.5* | -90.2% | ? | 22.4µM*
COc1ccc(-c2csc(NC(=O)C3CC(=O)N(Cc4ccco4)C3)n2)cc1 (centres undefined) | 9.5% | -3.2% | -8.8 | -23.0% | 7.4% | -11.4%
CN(c1ccc(-c2csc(NC(=O)C3CC(=O)N(Cc4ccco4)C3)n2)cc1)S(C)(=O)=O (centres undefined) | 44.7µM* | -13.2% | ? | ? | . | 50.1µM*
O=c1c(-c2cc(F)cc(F)c2)nc2cnc(N3CCNCC3)nc2n1Cc1cccs1 | . | . | . | 28.2µM* | . | .
COc1cc(CNC(=O)c2cc(-c3ccccc3)n[nH]2)cc(OC)c1OC | 13.1% | 15.4% | . | 0.5% | -1.9% | -16.6%
Cc1cccc2c(N)c3c(nc12)CCCC3 (tested in a mixture with another compound) | 45.6% | ? | 1.5 | 3.9% | 4.7% | -17.9%
O=C(Nc1cccc(F)c1)N1CC2(CCN(C(=O)c3ccncc3)CC2)C1 | . | . | . | -14.0%[60.1 µM] | . | .
CC(C)(C)C(=O)COC(=O)c1c2c(nc3ccccc13)CCC2 | ? | 2.4% | ? | -11.0% | 17.8µM* | 79.4µM*
CCOCCC(=O)Nc1ccc2c(c1)c(=O)n(C)n2CC=C(C)C | . | . | 1.5 | . | . | .
Cc1ccc(/C=C2\C(=N)N3N=C(CC(=O)N4CCOCC4)SC3=NC2=O)o1 | ? | 12.6% | -22.4 | ? | ? | 28.2µM*
COc1cc(OC)cc(OC(=O)c2ccc3c(=O)n4c(nc3c2)CCC4)c1 | 39.8µM* | -5.8% | -22.9 | -25.1% | . | 39.8µM*
COc1ccccc1CCNC(=O)C(=O)NCC(c1ccco1)S(=O)(=O)c1ccc(F)cc1 (centres undefined) | 17.7% | 26.0% | . | -9.3%[60.1 µM] | 2.8% | 3.0%
Cc1ccc2nc(/C(C#N)=C/c3ccc(O)c(O)c3)[nH]c2c1 | ? | ? | -69.4* | ? | ? | ?
COCc1cc(=O)[nH]c(Nc2nc(C)c3ccccc3n2)n1 | 13.1% | 50.1µM* | . | -1.5% | 51.2% | 23.8%
CC1(C)C(=O)Nc2ccccc2N1C(=O)COC(=O)c1cccnc1Cl | ? | 1.2% | ? | -24.9% | . | 50.1µM*
Cc1ccc(OC(=O)c2ccc3c(=O)n4c(nc3c2)CCC4)cc1 | 18.8% | -0.9% | -16.4 | -4.0% | . | ?
Cc1ccc(S(=O)(=O)SC/C=C/CSS(=O)(=O)c2ccc(C)cc2)cc1 | 5.6% | -10.7% | -85.0* | -2.8% | . | -1.6%
CC(C)c1cc(C(=O)NCc2ccc(F)cc2)c(N)s1 | . | . | -15.2 | . | . | .
C#CCNC(=O)C1=C[C@@H](c2ccc(C#C)cc2)C[C@@H](OCCCCO)O1 | 50.1µM* | ? | -56.3* | ? | . | 25.1µM*
O=[N+]([O-])c1c(NCCO)cc(N2CCCCCC2)c2nonc12 | 48.1% | -16.3% | 0.3 | -6.4% | ? | -11.6%
N#C/C(=C\c1ccc(O)c(O)c1)C(=O)Nc1ccccc1 | 56.2µM* | ? | -21.5 | ? | -1.5%[57.1 µM] | 12.6µM*!
O=C(O)Cc1ccc2c(c1)N(S(=O)(=O)c1cccs1)CC(C(=O)O)O2 (centres undefined) | 30.8% | -3.4% | -0.4 | -4.2% | 2.8% | 2.3%
COc1ccc(-c2ccc(SCC(=O)Nc3cccc(C(C)=O)c3)nn2)cc1OC | 28.2µM* | -29.4% | -3.2 | ? | 15.8µM* | ?
SMILES | POLI inh | FEN1 inhibitor | PI5P4Ka inh | POLK inh | Pol beta inh | Pol eta inh
O=c1cc(/N=C/c2coc3c(ccc4ccccc43)c2=O)[nH]c(=S)[nH]1 | ? | -31.9% | -74.8* | ? | 22.4µM* | ?
Oc1c(Br)cc(/C=N/n2c(-c3ccccc3)n[nH]c2=S)c(O)c1Br | ? | ? | -84.7* | 39.8µM* | 87.7% | 10µM*
CC1=C(C(=O)Nc2ccc(C)cc2C)C(c2ccc[nH]2)n2ncnc2N1 (centres undefined) | ? | 1.5% | . | -9.5%[60.1 µM] | 11.1% | -4.0%
CN(CC(=O)Nc1n[nH]c(=S)s1)S(=O)(=O)c1cccc2cccnc12 | ? | -15.1% | -57.0* | 1.1% | -0.9% | 7.8%
Oc1c(C(c2ccccc2F)N2CCC3(CC2)OCCO3)sc2nc(-c3ccco3)nn12 (centres undefined) | 2.2% | 3.0% | . | -5.4%[60.1 µM] | 25.1% | 4.8%
CCC(Sc1nnc2c3ccccc3n(C)c2n1)C(=O)Nc1nnc(C(C)C)s1 (centres undefined) | 6.5% | -12.4% | . | -4.3% | 14.6% | -6.6%
CCc1cccc(C)c1NC(=O)CCn1c(=O)c2cccn2c2ccccc21 | 32.2% | -9.1% | . | 0.2% | 1.5% | -16.2%
CC(=O)Nc1cccc(NC(=O)CCn2cnc3cc(C)c(C)cc32)c1 | ? | -5.4% | 0.7 | -31.5% | 25.1µM* | ?
Cc1ccc(S(=O)(=O)NC(=O)c2cc(C)n(-c3cc(S(=O)(=O)N4CCOCC4)ccc3N3CCCC3)c2C)cc1 | ? | 3.6% | . | -25.2% | ? | 89.1µM*
CN(C)c1ccc(NC(=O)COC(=O)c2ccc3c(c2)OCO3)cc1 | 8.5% | -7.6% | -4.9 | -19.3% | . | -1.7%
O=C(C[C@@H]1C/C=C\C[C@H](NC(=O)OCC2c3ccccc3-c3ccccc32)C(=O)OC[C@H]2CCCN2C1=O)NCCO | -5.6% | -1.3% | -1.0 | -27.1% | . | -5.0%
COCCCN1C(=O)C(CC(=O)NCCN2CCOCC2)CC(C(=O)N2CCOCC2)=C1C (centres undefined) | . | . | -4.0 | . | . | .
COc1ccc(OC)c2c1C(=O)CC2C (centres undefined) | . | . | 8.0 | . | . | -4.3%
O=c1c(O)c(-c2ccc(O)cc2O)oc2cc(O)cc(O)c12 | 3.98µM* | 28.2µM* | . | 4.23µM* | 4.47µM* | 7.94µM*
COC(=O)c1ccccc1NC(=O)c1cc2nc(C3CC3)cc(C(F)(F)F)n2n1 | ? | 1.4% | . | -21.7% | 50.1µM* | 79.4µM*
Cc1c(N)cc(S(=O)(=O)O)cc1NC(=O)c1cccc([N+](=O)[O-])c1 | ? | 5.9% | 0.3 | -21.7% | . | 28.2µM*
